Results filed as inconclusive are left out. Active and inactive are the calls of the source. The call rests on the fitted dose curve; in most records, active means well fitted inhibition curve with a large enough effect; inconclusive means small, poorly fitted or top-dose-only effect; inactive means flat fitted curve, though single readings scatter.
Key:
Assay in all cases: qHTS profiling for inhibitors of Plasmodium falciparum proliferation (AID 504749); further: nearly all actives have a fitted effect of over 60% in size
Settings in all cases: P. falciparum in erythrocytes, SYBR Green DNA, 72 h; series mostly up to 28.7 µM
CP192 = test system: CP192
Outline: (§1)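 Fluorescence of SYBR Green-bound parasite DNA, read at 485/535 nm, served as the growth measure. Infected erythrocytes were cultured with compound 72 h; artemisinin (0.29 uM) and DMSO wells defined the normalization range.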

CP201 = test system: CP201
Outline: as §1

CP211 = test system: CP211
Outline: as §1

CP215 = test system: CP215
Outline: as §1

CP217 = test system: CP217
Outline: as §1

CP238 = test system: CP238
Outline: as §1

CP194 = test system: CP194
Outline: as §1

CP203 = test system: CP203
Outline: as §1

CP237 = test system: CP237
Outline: as §1

CP247 = test system: CP247
Outline: as §1

Measured: Potency
Potency means the concentration at half of the fitted maximal effect.

CN(C)CCOC(=O)COc1ccc(Cl)cc1
inactive: CP192 | CP201 | CP211 | CP215 | CP217 | CP238

C=CCc1ccccc1OCC(O)CNC(C)C (stereo not given)
active: CP194 15.1 µM | CP203 10.7 µM | CP237 5.01 µM | CP238 11.2 µM

Cc1nc2ccccn2c(=O)c1CCN1CCC(C(=O)c2ccc(F)cc2)CC1
inactive: CP192 | CP201 | CP211 | CP215 | CP217 | CP238

CCOC(=O)C1=C(C)NC(C)=C(C(=O)OC)C1c1cccc([N+](=O)[O-])c1 (stereo not given)
active: CP237 12.6 µM | CP238 10 µM

CN(C)CC[C@@H](c1ccc(Br)cc1)c1ccccn1
inactive: CP192 | CP211 | CP217

CCCCNc1ccc(C(=O)OCCN(C)C)cc1
not listed: CP201 | CP211 | CP194
inactive: all other assays above

NC1=NCC2c3ccccc3Cc3ccccc3N12 (stereo not given)
not listed: CP215 | CP203
inactive: all other assays above

O=C(CCCN1CCC(O)(c2cccc(C(F)(F)F)c2)CC1)c1ccc(F)cc1
inactive: CP201
active: CP215 10.7 µM | CP237 7.94 µM | CP238 12.6 µM | CP247 7.08 µM

CC(=O)Oc1cc(C(C)C)c(OCCN(C)C)cc1C
not listed: CP215 | CP203
inactive: all other assays above

CN1C[C@H](C(=O)N[C@]2(C)O[C@@]3(O)[C@@H]4CCCN4C(=O)[C@H](Cc4ccccc4)N3C2=O)C[C@@H]2c3cccc4[nH]cc(c34)C[C@H]21
active: CP194 12 µM | CP211 12 µM | CP215 13.5 µM

CC[N+](C)(C)c1cccc(O)c1
not listed: CP215 | CP203
inactive: all other assays above

CCOC(=O)C1=C(C)NC(C)=C(C(=O)OC)C1c1cccc(Cl)c1Cl (stereo not given)
not listed: CP215 | CP194 | CP203
inactive: all other assays above

CCCN1C[C@H](CSC)C[C@@H]2c3cccc4[nH]cc(c34)C[C@H]21
inactive: CP192 | CP201 | CP215

— PubChem BioAssay (NCATS)
